In all, about 5,500 compounds went through this assay and about 2,000 (36%) were called active. Inconclusive results (about 18%) are left out. Cut-off read from the data, not from the text of the source: active = normalized growth mostly below about 0.91 (no sharp cut-off); inconclusive = no clear call, values can overlap the other calls; inactive = mostly above about 0.92. Some of the results follow.
Assay: chemical genetic growth profiling, strain panel (AID 1159580);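 note: tested at 20 µM; growth read once vehicle control cultures reached saturation at 30 °C; 1 = growth at the plate median or of vehicle wells; lower values mean less growth of the strain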
Conditions: S. cerevisiae deletion strains, growth OD
[1] = locus YHR030C, strain SLT2, active compounds read low
[2] = locus YHR079C, strain IRE1, active compounds read low
[3] = locus YJL095W, strain BCK1, active compounds read low
[4] = locus YJR066W, strain TOR1, active compounds read low
[5] = locus YLR113W, strain HOG1, active compounds read low
[6] = locus YNL183C, strain NPR1, active compounds read low
[7] = locus YOR231W, strain MKK1, active compounds read low
[8] = locus YPL256C, strain CLN2, active compounds read low
[9] = locus YAL021C, strain ccr4, active compounds read low
[10] = locus YAL026C, strain drs2, active compounds read low
[11] = locus YAL030W, strain snc1, active compounds read low
[12] = locus YBL061C, strain skt5, active compounds read low
[13] = locus YBR009C, strain hhf1, active compounds read low
[14] = locus YBR023C, strain chs3, active compounds read low
[15] = locus YBR171W, strain sec66, active compounds read low
[16] = locus YBR231C, strain swc5, active compounds read low
[17] = locus YBR279W, strain paf1, active compounds read low
[18] = locus YCL011C, strain gbp2, active compounds read low
[19] = locus YCL016C, strain dcc1, active compounds read low
[20] = locus YCL061C, strain MRC1, active compounds read low
[21] = locus YCL069W, strain vba3, active compounds read low
[22] = locus YCR088W, strain abp1, active compounds read low
[23] = locus YDL005C, strain med2, active compounds read low
[24] = locus YDL040C, strain nat1, active compounds read low
[25] = locus YDR001C, strain nth1, active compounds read low
[26] = locus YDR069C, strain doa4, active compounds read low
[27] = locus YDR137W, strain rgp1, active compounds read low
[28] = locus YDR159W, strain sac3, active compounds read low
[29] = locus YDR297W, strain sur2, active compounds read low
[30] = locus YDR334W, strain swr1, active compounds read low
[31] = locus YDR335W, strain msn5, active compounds read low
[32] = locus YDR392W, strain spt3, active compounds read low
[33] = locus YEL003W, strain gim4, active compounds read low
[34] = locus YEL037C, strain rad23, active compounds read low
[35] = locus YEL061C, strain CIN8 (second series), active compounds read low
[36] = locus YER015W, strain faa2, active compounds read low
[37] = locus YER016W, strain bim1, active compounds read low
[38] = locus YER111C, strain swi4, active compounds read low
[39] = locus YER155C, strain BEM2 (second series), active compounds read low
[40] = locus YFR010W, strain ubp6, active compounds read low
[41] = locus YGL167C, strain pmr1, active compounds read low
[42] = locus YGL173C, strain kem1, active compounds read low
[43] = locus YGL227W, strain vid30, active compounds read low
[44] = locus YGL240W, strain doc1, active compounds read low
[45] = locus YGL253W, strain hxk2, active compounds read low
[46] = locus YHR013C, strain ard1, active compounds read low
[47] = locus YHR027C, strain rpn1, active compounds read low
[48] = locus YHR142W, strain chs7, active compounds read low
[49] = locus YJL092W, strain hpr5, active compounds read low
[50] = locus YJL095W, strain BCK1 (second series), active compounds read low
[51] = locus YJL115W, strain asf1, active compounds read low
[52] = locus YJL129C, strain trk1, active compounds read low
[53] = locus YJL154C, strain vps35, active compounds read low
[54] = locus YJL164C, strain tpk1, active compounds read low
[55] = locus YJL166W, strain qcr8, active compounds read low
[56] = locus YKL160W, strain elf1, active compounds read low
[57] = locus YKR026C, strain gcn3, active compounds read low
[58] = locus YKR091W, strain srl3, active compounds read low
[59] = locus YLL001W, strain dnm1, active compounds read low
[60] = locus YLL026W, active compounds read low
[61] = locus YLL041C, strain sdh2, active compounds read low
[62] = locus YLR027C, strain aat2, active compounds read low
[63] = locus YLR221C, strain rsa3, active compounds read low
[64] = locus YLR258W, strain gsy2, active compounds read low
[65] = locus YLR262C, strain YPT6 (second series), active compounds read low
[66] = locus YLR320W, strain mms22, active compounds read low
[67] = locus YLR342W, strain FKS1, active compounds read low
[68] = locus YLR357W, strain rsc2, active compounds read low
[69] = locus YLR370C, strain arc18, active compounds read low
[70] = locus YLR384C, strain iki3, active compounds read low
[71] = locus YML120C, strain ndi1, active compounds read low
[72] = locus YMR058W, strain fet3, active compounds read low
[73] = locus YMR125W, strain sto1, active compounds read low
[74] = locus YMR129W, active compounds read low
[75] = locus YMR205C, strain PFK2, active compounds read low
[76] = locus YMR231W, strain pep5, active compounds read low
[77] = locus YNL071W, strain lat1, active compounds read low
[78] = locus YNL209W, strain ssb2, active compounds read low
[79] = locus YNL248C, strain rpa49, active compounds read low
[80] = locus YNL322C, strain KRE1 (second series), active compounds read low
[81] = locus YNR049C, strain mso1, active compounds read low
[82] = locus YOR001W, strain rrp6, active compounds read low
[83] = locus YOR070C, strain gyp1, active compounds read low
[84] = locus YOR080W, strain dia2, active compounds read low
[85] = locus YOR083W, strain WHI5, active compounds read low
[86] = locus YOR106W, strain vam3, active compounds read low
[87] = locus YOR265W, strain rbl2, active compounds read low
[88] = locus YOR270C, strain vph1, active compounds read low
[89] = locus YOR290C, strain snf2, active compounds read low
[90] = locus YPL051W, strain arl3, active compounds read low
[91] = locus YPL078C, strain atp4, active compounds read low
[92] = locus YPL106C, strain sse1, active compounds read low
[93] = locus YPL240C, strain hsp82, active compounds read low

Measured: normalized growth

O=S(=O)([O][Al])OC[C@H]1O[C@@](COS(=O)(=O)[O][Al])(O[C@H]2O[C@H](COS(=O)(=O)[O][Al])[C@@H](OS(=O)(=O)[O][Al])[C@H](OS(=O)(=O)[O][Al])[C@H]2OS(=O)(=O)[O][Al])[C@@H](OS(=O)(=O)[O][Al])[C@@H]1OS(=O)(=O)[O][Al]
inactive: [1] 0.977 | [2] 0.981 | [3] 0.986 | [4] 0.958 | [5] 0.984 | [6] 0.924 | [7] 0.98 | [8] 0.985

Nc1cc(C(Cl)=C(Cl)Cl)c(S(N)(=O)=O)cc1S(N)(=O)=O
inactive: [9] 0.98 | [10] 1 | [11] 1.02 | [12] 1.01 | [13] 0.992 | [14] 0.999 | [15] 1.02 | [16] 1.04 | [17] 1.01 | [18] 0.976 | [19] 0.978 | [20] 1.04 | [21] 1.01 | [22] 1.01 | [23] 1.01 | [24] 1.01 | [25] 1.02 | [26] 1.05 | [27] 0.998 | [28] 0.957 | locus YDR195W, strain ref2 0.998 | [29] 1.01 | [30] 1.01 | [31] 1.01 | [32] 0.978 | [33] 1.05 | [34] 1 | [35] 1 | [36] 1.02 | [37] 1 | [38] 1.01 | [39] 1.07 | [40] 1.02 | [41] 1.02 | [42] 1.04 | [43] 1 | [44] 1.04 | [45] 1.01 | [46] 1.03 | [47] 1.02 | [1] 0.977 | [2] 0.967 | [48] 1.02 | [49] 1.02 | [50] 0.997 | [3] 1.01 | [51] 1 | [52] 1.02 | [53] 0.999 | [54] 0.995 | [55] 1.06 | [4] 0.95 | [56] 1.02 | [57] 1.01 | [58] 0.992 | [59] 1.04 | [60] 1.02 | [61] 1.01 | [62] 1.02 | [5] 1 | [63] 0.981 | [64] 0.991 | [65] 1.06 | [66] 0.993 | [67] 1.04 | [68] 1.04 | [69] 1 | [70] 1.01 | [71] 1.03 | [72] 1.02 | [73] 0.972 | [74] 0.998 | [75] 1.03 | [76] 1.01 | [77] 0.991 | [6] 0.962 | [78] 0.994 | [79] 0.995 | [80] 1.01 | [81] 1 | [82] 1.02 | [83] 1 | [84] 1.02 | [85] 1.01 | [86] 1.04 | [7] 0.986 | [87] 1.01 | [88] 1.05 | [89] 0.964 | [90] 1.04 | [91] 1.06 | [92] 0.997 | [93] 1 | [8] 0.964

Cc1ncc([N+](=O)[O-])n1CC(C)O (stereo unspecified)
inactive: [9] 0.954 | [10] 0.956 | [11] 0.975 | [12] 0.974 | [13] 0.982 | [14] 0.995 | [15] 0.976 | [16] 0.992 | [17] 0.995 | [18] 0.968 | [19] 0.975 | [20] 0.924 | [21] 0.975 | [22] 0.986 | [23] 0.976 | [24] 0.978 | [25] 0.95 | [26] 0.966 | [27] 0.983 | [28] 0.972 | locus YDR195W, strain ref2 0.989 | [29] 0.982 | [30] 0.957 | [31] 0.982 | [32] 0.922 | [33] 0.977 | [34] 0.983 | [35] 0.964 | [36] 0.988 | [37] 0.983 | [38] 0.978 | [39] 0.994 | [40] 0.969 | [41] 0.981 | [42] 0.966 | [43] 0.985 | [44] 0.995 | [45] 0.981 | [46] 0.948 | [47] 0.987 | [1] 0.976 | [2] 0.979 | [48] 0.99 | [49] 0.961 | [50] 0.984 | [3] 0.991 | [51] 0.982 | [52] 0.966 | [53] 0.979 | [54] 0.966 | [55] 0.996 | [4] 0.883 | [56] 1 | [57] 0.984 | [58] 0.983 | [59] 0.988 | [60] 0.988 | [61] 0.982 | [62] 0.994 | [5] 1.01 | [63] 0.958 | [64] 0.974 | [65] 0.981 | [66] 0.96 | [67] 0.987 | [68] 0.959 | [69] 0.992 | [70] 0.998 | [71] 0.967 | [72] 0.971 | [73] 0.945 | [74] 0.965 | [75] 0.979 | [76] 0.972 | [77] 0.979 | [6] 0.891 | [78] 0.987 | [79] 0.946 | [80] 0.974 | [81] 0.978 | [82] 0.994 | [83] 0.985 | [84] 0.981 | [85] 0.997 | [86] 0.978 | [7] 0.991 | [87] 0.99 | [88] 0.97 | [89] 0.939 | [90] 1 | [91] 0.997 | [92] 0.931 | [93] 0.98 | [8] 0.965

From PubChem BioAssay AID1159580 (chemical genetic matrix, 2015)
